# Bioassay records as filed in PubChem.
# Rows were chosen to be rich in hits. Some 19% of all compounds tested hit in one or more screens of this group.
# TDP1 block: blocks human tyrosyl-DNA phosphodiesterase 1; Q9NUW8; recombinant TDP1, AlphaScreen DNA substrate cleavage; Potency, µM (doses to about 130 µM), without a hit: at the highest dose activity change, negative = inhibition, usual class: inhibitors; 350,000 tested, 0.28% active; AID 485290; also: potency is read from the fitted curve at half-maximal effect; % is scaled to controls: 0 for no effect and ±100 for the full control effect; nearly all actives have a fitted effect of over 40% in size
# Target sequence (Q9NUW8 whole entry, looked up): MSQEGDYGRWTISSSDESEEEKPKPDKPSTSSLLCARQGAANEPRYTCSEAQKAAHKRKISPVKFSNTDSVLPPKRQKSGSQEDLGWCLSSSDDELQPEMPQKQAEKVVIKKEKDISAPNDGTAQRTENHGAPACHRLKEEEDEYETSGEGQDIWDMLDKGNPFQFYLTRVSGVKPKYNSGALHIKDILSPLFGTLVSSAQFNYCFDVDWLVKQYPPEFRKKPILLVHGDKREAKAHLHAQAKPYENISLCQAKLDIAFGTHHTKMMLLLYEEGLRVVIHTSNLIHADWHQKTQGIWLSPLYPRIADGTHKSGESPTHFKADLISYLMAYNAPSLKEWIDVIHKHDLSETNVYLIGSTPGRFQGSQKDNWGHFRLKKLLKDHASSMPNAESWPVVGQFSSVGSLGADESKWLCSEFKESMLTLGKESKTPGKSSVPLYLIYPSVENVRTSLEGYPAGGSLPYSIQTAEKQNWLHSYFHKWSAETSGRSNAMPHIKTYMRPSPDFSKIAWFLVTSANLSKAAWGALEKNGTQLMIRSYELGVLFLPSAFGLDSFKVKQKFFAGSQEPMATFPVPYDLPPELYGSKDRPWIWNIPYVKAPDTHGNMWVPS
#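 Signal: AlphaScreen proximity between streptavidin donor and anti-FITC acceptor beads on intact substrate. Reaction: Tdp1 1 nM, substrate 15 nM final, 5 min RT after 15 min compound preincubation.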
# IL1B secr inh: inflammasome signaling inhibition, IL-1 beta readout | THP-1 LPS/ATP IL-1B secretion, AlphaLISA, 16 h; active compounds read low | activity change, % at 57.5 µM | 360,000 tested, 4.7% active; in the data active = activity change below about -50%; inconclusive = mostly about -30% to -49%; also: % is scaled to controls: 0 for no effect and ±100 for the full control effect
#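 THP-1 cells pretreated 1 hr with compounds (up to 57.5 uM final), then stimulated with LPS (250 ng/mL final) plus ATP (1.25 mM final); secreted IL-1B measured by AlphaLISA after 16 hr, decreased signal indicating inhibition.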
# TGFb inhibitor: blocks TGF-b signaling; AID 588855; Potency, µM (titrated, usually from 46.1 µM), without a hit: at the highest dose activity, negative = inhibition, usual class: inhibitors; HepG2 CAGA-GFP TGF-b/SMAD3 reporter, GFP fluorescence, 18 h; TGF-beta stimulated, 500 pg/mL final; 410,000 tested, 1.2% active; also: potency is read from the fitted curve at half-maximal effect; % is scaled to controls: 0 for no effect and ±100 for the full control effect; nearly all actives have a fitted effect of over 65% in size
#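 Smad-responsive CAGA-GFP expression was quantified in HEPG2 cells exposed to compounds and 500 pg/mL final TGF-beta for 18 h at 37 degrees C; unstimulated wells defined full inhibition.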
# HepG2 tox: counter-screen for TGF-b inhibitors: cytotoxicity in HepG2 cells; HepG2 CAGA-GFP viability, ATP luminescence, 18 h; Potency, µM (top dose mostly 46.1 µM), without a hit: top-dose activity change, negative = cytotoxicity, hits mostly cytotoxic; 410,000 tested, 0.76% active; also: potency is read from the fitted curve at half-maximal effect
#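 HepG2 CAGA-GFP cells (1000/well, DMEM with 1% FBS) received compound, then TGF-beta at 500 pg/mL final, and were incubated 18 hours at 37 degrees C. Viability was read by CellTiter-Glo luminescence. Media-only wells were set as complete cell-killing and DMSO as no toxicity.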
# DT40 TDP1 CPT: growth inhibition of DT40 Tdp1-/-;hTDP1 cells with camptothecin (screen for TDP1 inhibitors); chicken DT40 Tdp1-/-;hTDP1 cells + 20 nM CPT, ATP luminescence, 48 h; Potency, µM (titrated, usually from 46.2 µM), for the others: at the top dose activity change, negative = growth inhibition, most hits filed as inhibitors; 420,000 tested, 12% active; AID 686979; also: potency is read from the fitted curve at half-maximal effect; % is scaled to controls: 0 for no effect and ±100 for the full control effect; nearly all actives have a fitted effect of over 55% in size
#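 Cell growth measured by CellTiter-Glo luminescence after a minimum 48 h, 37 C compound exposure with 20 nM CPT in Tdp1-knockout DT40 cells stably expressing hTDP1, seeded 400/well; qHTS titration format.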
# DT40 TDP1 no CPT: qHTS for Inhibitors of human tyrosyl-DNA phosphodiesterase 1 (TDP1): qHTS in cells in absence of CPT. DT40 Tdp1-/- hTDP1 cells, no CPT, ATP luminescence, 48 h. Potency, µM (highest dose often 46.2 µM), for the others: top-dose activity change, negative = growth inhibition, usual class: inhibitors. 420,000 tested, 15% active. AID 686978, 2013; also: potency is read from the fitted curve at half-maximal effect; % is scaled to controls: 0 for no effect and ±100 for the full control effect; nearly all actives have a fitted effect of over 55% in size
#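 No-CPT arm: Tdp1-/-;hTDP1 DT40 cells (400/well) plus compounds, incubated ≥48 hr at 37 °C. Readout CellTiter-Glo luminescence.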
# * = called active by the depositor; u = inconclusive; x = no result shown; [ ] = dose if it differs, or a comment. Unless noted, calls follow the shape of the dose curve; as a rule, active = well fitted curve in the direction sought with a large enough effect; inconclusive = small, poorly fitted or top-dose-only effect, or another doubt; inactive = no such curve, though single readings can be large; an effect the other way counts as inactive or inconclusive.
SMILES,TDP1 block,IL1B secr inh,TGFb inhibitor,HepG2 tox,DT40 TDP1 CPT,DT40 TDP1 no CPT
COc1ccc(C(=O)O/N=C(\N)c2ccc(Cl)cc2)cc1,x,-27.3,8.9%,0.4%,-3.3%,22.7%
C[C@H](CO)N1C[C@H](C)[C@H](CN(C)C(=O)Nc2cccc(C(F)(F)F)c2)OCc2cnnn2CCCC1=O,x,4.2,-0.1%,-0.8%,-11.9%,-27.7%
COc1cn(CC(=O)Nc2ccccc2)c(CN2CCCCC2)cc1=O,0.5%,x,3.6%,0.0%,2.0%,-7.1%
N#Cc1cccc(NC(=O)c2cc(C3CCCCN3C(=O)C3CC3)on2)c1 (stereo not given),x,0.0,-0.1%,-23.4%,25.9µM*,u
Cc1cccc(C)c1-n1nnnc1C1(C)CCC(=O)N1c1ccc(N2CCOCC2)cc1 (stereo not given),x,0.9,x,x,u,u
COc1ccc(-c2nc3sc(CCNC(=O)c4ccccc4C)c(C)n3n2)cc1,2.6%,x,-22.7%,-23.1%,u,u
CC(C)(C)NNC(=S)Nc1cccc(C(F)(F)F)c1,x,u,u,-9.5%,3.26µM*,1.16µM*
COc1ccc(-c2nc(SCC(=O)c3ccc(OC)c(Br)c3)n[nH]2)cc1,8.6%,x,8.7%,-2.1%,u,23.1µM*
Cc1ccc(-c2csc(=Nc3ccccc3)n2Cc2ccc3c(c2)OCO3)cc1,7.1%,x,-13.4%,-32.8%,14.6µM*,9.2µM*
CC(C)(C)NC(=O)C(c1ccccc1F)n1c(=O)c(-c2cc3ccccc3[nH]2)nc2ccccc21 (stereo not given),x,4.2,x,x,u,13µM*
CN(C)c1ccc(CNC(=O)C2Cc3c(-c4cccc(C(N)=O)c4)ccnc3O2)cc1 (stereo not given),x,-12.9,4.7%,1.2%,u,23.1µM*
CCc1ccc(Nc2nnc(SCC(=O)NC(=O)CN3CCCC3=O)s2)cc1,17.8µM*,4.7,-8.6%,4.4%,0.0%,20.9%
Cc1ccc2[nH]c(C(=O)N/N=C/c3ccc([N+](=O)[O-])cc3)c(C)c2c1,x,-9.9,-12.1%,2.1%,3.66µM*,4.11µM*
COc1ccccc1CNC(=O)c1cc(-c2ccncc2)nc2c(Cl)cccc12,1.2%,-14.6,2.3%,-24.4%,u,u
O=C(C1COc2ccccc2O1)N1CCN(Cc2ccc(Br)cc2F)CC1 (stereo not given),8.2%,-63.5*,-26.6%,-27.4%,u,u
COC(=O)C(C)Sc1ncnc2c1c(-c1ccccc1)cn2-c1ccc(OC)cc1 (stereo not given),x,40.3,-27.9%,-2.6%,u,-3.2%
CCc1ccccc1NC(=O)N1CCCc2ccccc21,1.8%[56.1 µM],6.0,-0.5%,10.2%,-22.5%,2.1%
COc1ccc(-c2nc(-c3ccccc3)c(Nc3ccc4ccccc4c3)o2)cc1,11.8%,x,x,x,x,x
COc1cc(C=C(c2nc3ccccc3s2)c2nc3ccccc3s2)ccc1O,6.9%,-89.6*,u,-32.7%,-17.9%,-27.6%
CCCCCCCCCCCCCCCC(=O)NC(C)C(=O)O (stereo not given),5.6%,x,x,x,x,x
COc1ccc(/C=N/N=C2/SCC(=O)N2Cc2ccccc2)cc1,6.0%,4.2,4.1%,10.0%,-16.7%,u
O=C(CNC(=O)c1cccs1)N/N=C/c1cccc(Cl)c1,-1.1%,u,1.2%,2.2%,-15.5%,15.7%
CC1C(=O)N(Cc2cn(CCC3OCCO3)nn2)CCS(=O)(=O)N1Cc1ccc(-c2ccncc2)cc1 (stereo not given),x,18.5,3.9%,-1.5%,-8.3%,-1.5%
CCN(CC)c1nn2c(=O)c(C(=O)NCc3cccc(C)c3)cnc2s1,4.5%,x,0.0%,-14.5%,u,16.4µM*
Fc1ccc(Br)cc1C1C=C(c2cccnc2)Nc2ncnn21 (stereo not given),7.4%,28.7,0.2%,1.0%,16.4µM*,16.4µM*
SMILES,TDP1 block,IL1B secr inh,TGFb inhibitor,HepG2 tox,DT40 TDP1 CPT,DT40 TDP1 no CPT
CC(=O)c1cccc(OCC(=O)Nc2ccccc2N2CCOCC2)c1,u,u,11.1%,0.1%,18.4µM*,u
CCn1c(=O)c(=O)n(CC)c2cc(N3CCCCC3)c(NC(=O)c3ccc(OC)c(OC)c3)cc21,-2.5%,x,1.0%,-12.0%,13µM*,9.2µM*
O=C(c1ccccc1)c1ccc(OCC(O)CNCc2cccc(Cl)c2)cc1 (stereo not given),x,-82.2*,u,11.2µM*,u,u
C=C1CCC[C@]2(C)C[C@H]3OC(=O)C(CN[C@@H](C)c4ccccc4)[C@H]3CC12 (stereo not given in full),x,-86.9*,8.1%,-10.8%,u,u
COc1cccc(-n2nc(C#N)c(Cl)cc2=O)c1,9.2%,-101.4*,6.31µM*,17.8µM*,2.31µM*,2.91µM*
CCN1CCN(C(c2ccccn2)c2c(NC(=O)c3ccccc3)sc(C)c2C)CC1 (stereo not given),1.5%,u,3.2%,-22.8%,8.2µM*,8.2µM*
CN(C)c1ccc(CNC(=O)C2CCN(c3nnc(-n4cccc4)s3)CC2)cc1,-1.1%,x,-5.4%,-16.5%,-24.1%,u
COC(=O)C(C)Sc1ncnc2c1c(-c1ccccc1)cn2-c1ccc(F)cc1 (stereo not given),11.8%,x,-2.3%,-1.7%,4.11µM*,16.4µM*
Cc1cc(C)n(-c2nc(-n3nc(C)cc3C)c3c4c(sc3n2)COC(C)(C)C4)n1,3.8%,x,x,x,x,x
COc1ccc(CCn2c(C)ccc2C)cc1OC,2.4%,x,x,x,x,x
Cc1ccccc1CS(=O)(=O)c1cnc2ccccc2n1,0.0%,-119.4*,u,-23.9%,u,29.1µM*
COCCCNC(=O)c1ccccc1-c1cc(C)no1,6.2%,14.4,-0.9%,12.6%,0.9%,6.7%
Cc1ccc(C)c(N2CCN(C(=O)c3cc4cc5ccc(C)cc5nc4s3)CC2)c1,-2.5%,x,-13.9%,0.8%,u,6.0%
Cc1c(Cn2ccnc2)c2ccccc2n1CCC(=O)O,3.7%,x,x,x,-2.7%,-9.5%
